# From paper PMC5540273 (PLoS ONE, 2017)
# How the values were obtained:
# Conditions in all cases: concentration: 1 μM, replicates: in singlicate; n = 1
# [1] = test system: PRKD3
# [2] = test system: PRKG1
# [3] = test system: PRKG2
# [4] = test system: T1, PRKR
# T1 construct: gene EIF2AK2
# [5] = test system: PRKX
# [6] = test system: PRP4
# [7] = test system: T2, PYK2
# T2 construct: gene PTK2B
# [8] = test system: QSK
# [9] = test system: RAF1
# [10] = test system: RET
# [11] = test system: RIOK1
# [12] = test system: RIOK2
# [13] = test system: RIOK3
# [14] = test system: RIPK1
# [15] = test system: RIPK2
# [16] = test system: RIPK4
# [17] = test system: RIPK5
# [18] = test system: ROCK1
# [19] = test system: ROCK2
# [20] = test system: ROS1
# 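Further: KINOMEscan kinase panel screen.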
Compound,%Inh [1],%Inh [2],%Inh [3],%Inh [4],%Inh [5],%Inh [6],%Inh [7],%Inh [8],%Inh [9],%Inh [10],%Inh [11],%Inh [12],%Inh [13],%Inh [14],%Inh [15],%Inh [16],%Inh [17],%Inh [18],%Inh [19],%Inh [20]
COc1cc(Nc2ncc3c(C)nc(-c4cc5ccccc5[nH]4)n3n2)cc(OC)c1OC [GW869516],0%,0%,0%,35%,0%,0%,36%,0%,18%,45%,35%,0%,23%,26%,6%,0%,0%,0%,0%,0%
COc1cccc(NC(=O)NC2CCN(c3ccnc(Nc4cc(OC)c(OC)c(OC)c4)n3)C2)c1 (centres unmarked) [GSK1379763],0%,0%,0%,6%,28%,26%,4%,0%,7%,16%,85%,0%,82%,6%,29%,49%,0%,4%,9%,23%
O=C(Nc1n[nH]c2nc(-c3ccc(O)cc3)ccc12)C1CC1 [SB-710363],0%,19%,10%,0%,0%,0%,26%,17%,13%,0%,47%,0%,46%,2%,0%,39%,0%,0%,0%,0%
COC(=O)Nc1nc2ccc(Oc3ccc(NC(=O)Nc4cc(C(F)(F)F)ccc4F)cc3)cc2n1C.Cl [GW692089],5%,14%,5%,0%,0%,58%,0%,0%,85%,99.5%,0%,0%,0%,39%,29%,0%,0%,34%,39%,28%
COC(=O)Nc1nc2cc(Oc3ccc(NC(=O)Nc4cc(C(F)(F)F)ccc4F)cn3)ccc2[nH]1.Cl.Cl [GW681170],13%,9%,22%,0%,0%,22%,16%,0%,90.3%,99.9%,0%,0%,14%,41%,58%,0%,0%,51%,46%,27%
O=C(Nc1n[nH]c2cc(-c3ccoc3)ccc12)C1CC1 [SB-738481],0%,0%,14%,0%,0%,0%,9%,11%,0%,0%,68%,5%,0%,28%,0%,17%,3%,0%,0%,9%
Oc1cc(Nc2ccnc3cc(I)ccc23)ccc1F [GW552771],40%,0%,0%,0%,0%,18%,25%,69%,49%,85%,25%,29%,0%,0%,50%,0%,0%,30%,27%,0%
COc1cc(Nc2nccc(N3CCC(NC(=O)c4cc5ccccc5s4)C3)n2)cc(OC)c1OC (centres unmarked) [GSK1379760],0%,9%,7%,8%,24%,48%,0%,100%,15%,21%,76%,14%,53%,24%,7%,0%,0%,0%,14%,45%
NCCCC(NC(=O)c1cc(Br)c(-c2ccnc3[nH]ccc23)s1)c1ccccc1.O=C(O)C(F)(F)F.O=C(O)C(F)(F)F (centres unmarked) [GSK1287544],53%,97.8%,98%,0%,92.5%,0%,0%,0%,0%,54%,91.8%,66%,76%,53%,0%,6%,1%,99.4%,92.8%,10%
C[C@@H]1CC[C@@H](C(=O)Nc2ccccc2)CN1c1cc(-c2ccc3c(N)n[nH]c3c2)nc(N)n1 [GSK2286062],0%,0%,0%,2%,5%,13%,3%,3%,2%,6%,48%,52%,20%,31%,0%,0%,0%,14%,35%,14%
c1ccc(-c2cnc3nccnn23)cc1 [AH20685],0%,14%,0%,0%,6%,6%,0%,0%,7%,0%,0%,0%,0%,0%,0%,0%,0%,0%,0%,0%
Cl.Cl.NCC(C(=O)Nc1cc(Br)c(-c2ccnc3[nH]ccc23)s1)c1ccccc1 (centres unmarked) [GSK1269851],41%,94.6%,86%,0%,88%,83%,2%,15%,0%,32%,95.7%,19%,67%,0%,0%,27%,0%,99.1%,91.8%,12%
COCCOCCOc1cc2ncc3c4ccc(C#N)cc4[nH]c3c2cc1OC,0%,0%,17%,41%,0%,19%,6%,67%,0%,45%,99.4%,0%,83%,20%,0%,17%,0%,96.9%,99.2%,51%
O=C(Nc1cccc(-c2nn3ncccc3c2-c2ccnc(Nc3ccccc3)n2)c1)c1c(F)cccc1F [GSK198271],47%,0%,0%,0%,11%,6%,27%,10%,94.1%,99.7%,4%,17%,16%,0%,94.8%,10%,6%,34%,0%,28%
COc1ccc(-c2coc3ccc(-c4nnc(SCc5ccc(OC)c(C(F)(F)F)c5)o4)cc23)cc1,0%,6%,14%,0%,0%,15%,0%,0%,12%,0%,0%,20%,9%,9%,17%,12%,20%,0%,23%,0%
Nc1ncnc2c1nc(-c1ccccc1)n2-c1ccccc1 [SKF-97293],22%,7%,0%,27%,3%,15%,8%,26%,0%,17%,0%,1%,6%,3%,7%,27%,36%,56%,43%,15%
Cn1cc(-c2ccc3c(c2)CCN3C(=O)Cc2cccc(F)c2)c2c(N)ncnc21 [GSK2603358],2%,0%,4%,1%,14%,44%,0%,8%,9%,47%,7%,0%,0%,99.7%,34%,5%,62%,9%,64%,21%
CN(C)S(=O)(=O)c1cc(-c2ccc3nccc(-c4cccc(S(N)(=O)=O)c4)c3c2)cnc1N [GSK1669921],100%,34%,76%,0%,27%,0%,6%,7%,9%,58%,36%,23%,21%,4%,8%,9%,26%,0%,0%,0%
Cc1ccc(S(=O)(=O)Nc2ccc(Nc3nccc(Nc4cccc5[nH]ncc45)n3)cc2)cc1 [GSK581271],0%,0%,5%,0%,6%,53%,12%,6%,10%,8%,78%,40%,34%,5%,69%,0%,0%,0%,8%,25%
